Measurements published in PubChem BioAssay (NCATS).
Results filed as inconclusive are left out. Calls come from the whole dose curve; as a rule, active = well fitted curve in either direction with a large enough effect (not every such curve was filed as active); inconclusive = small, poorly fitted or top-dose-only effect, or another doubt; inactive = flat fitted curve, though single readings scatter.

Assay: Stat Signaling Pathway (AID 446);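 note: ME-180 cervical cancer cells given 40 pM IL-6 alongside compound; SIE-controlled beta-lactamase reporter measured as 460/530 nm FRET emission ratio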
Settings: ME-180 SIE beta-lactamase reporter, IL-6 stimulated, 5 h; at 17.2 µM (top of the series) unless noted
How it was run: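 Screening format detects activators and inhibitors alike: ME-180 SIE-bla cells stimulated at 40 pM IL-6 for 5 hrs with compound, then dual-emission beta-lactamase read at 405 nm excitation.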
% is set by controls: 0 for no effect and ±100 for the full control effect.

activity, negative = inhibition, inactive:
CCOC(=O)C1/C(=N\O)CC(C)(O)C(C(=O)OCC)C1c1ccc(N(C)C)cc1 (stereo not given) -4.68%
CN1CCN(Cc2c(O)ccc3c(-c4ccccc4)cc(=O)oc23)CC1 -7.33%
N#CC1(c2ccccc2)CCC(=NO)CC1 (stereo not given) 11.5%
CC1(C)NC(=O)N(CC(O)COc2ccccc2C(=O)Nc2ccccc2)C1=O (stereo not given) 3.3%
COc1ccccc1C1/C(=C(/O)c2cnn(-c3ccccc3)c2C)C(=O)C(=O)N1CCN(C)C (stereo not given) 2.75%
O=c1[nH]c(-c2ccccn2)nc2ccccc12 13.3%
CCOC(=O)C1=C(C)N=C2SC(C)C(=O)N2C1c1ccc(OC(C)=O)c(OC)c1 (stereo not given) -17.1%
C=CCc1c(C)nc(SCCC)[nH]c1=O -7.18%
Cc1sccc1C1C(C#N)=C(N)SC(N)=C1C#N -25.4%
COCc1[nH]nc2c1C(c1cccc(OC)c1)C(C#N)=C(N)O2 (stereo not given) -11%
COc1ccc(N2CCN(c3nc4c(c(=O)[nH]c(=O)n4C)n3CCCc3ccccc3)CC2)cc1 -11%
CN/C(=C/[N+](=O)[O-])NCCSCc1ccc(CN(C)C)o1 -3.38%
Cc1cc(C)nc(NC2=NCC(=O)N2c2cccc(Cl)c2)n1 0.214%
CN1c2ccccc2N(C)C1c1c(O)ccc2ccccc12 -4.67%
CCOC(=O)CNC(=O)CCCCCC(=O)NCC(=O)OCC 7.81%
CCc1[nH]c(=O)c(C#N)c2c1CSC(C)(C)C2 9.69%
Cc1ccc(C(=O)NCC(C)(C)O)cc1 12.1%
O=S(=O)(N[C@@H]1C[C@H]2CC[C@@H]1C2)c1cccs1 -0.621%
CCOc1cccc(NC(=O)C2CC(=O)NC(=Nc3ccccc3)S2)c1 (stereo not given) -16.5%
COc1ccc(C2=Nn3c(nnc3-c3cccnc3)SC2)cc1OC -17.6%
COc1ccc2nc(SCC(=O)O)nc(C)c2c1 3.73%
C=CCn1cnc2c(c1=O)c1nc3ccccc3nc1n2-c1ccc(Cl)cc1 -1.17%
COc1cccc(Cn2c(OCC3CCCO3)nc3c2c(=O)n(C)c(=O)n3C)c1 (stereo not given) -4.79%
Cc1ccc(C(=O)C2=C(O)C(=O)N(c3ncccn3)C2c2ccc(Cl)cc2)o1 (stereo not given) -10.8%
CCOc1cccc(N2C(=O)CC(N(CCc3ccc(OC)c(OC)c3)C(=O)CC)C2=O)c1 (stereo not given) 3.67%
Cn1c(=O)n(CC(=O)Nc2ccccc2)c2ccccc21 -7.48%
CC(O)c1n(C)c(Cl)c[n+]1C (stereo not given) -4.96%
O=C(CN1C2=NCCN2c2ccccc21)N1CCOCC1 8.05%
CCOC(=O)c1ccc(NC(=O)Cn2nnc3ccccc32)cc1 -15%
COCCNc1oc(-c2ccc(Cl)cc2)nc1C#N -5.03%
COC(=O)C(NC(=O)c1ccco1)(Nc1nc(C)cs1)C(F)(F)F (stereo not given) -2.51%
COc1ccccc1Cn1c2nc3ccccc3nc2c2c(=O)n(CC(C)C)cnc21 -12.8%
C=C1C2(C(=O)Nc3nccs3)CCC(C2)C1(C)C (stereo not given) -0.516%
Clc1ccccc1-c1nn2c(-c3ccccn3)nnc2s1 12.8%
COc1ccc(C(=O)OC(C)CN2CCN(C)CC2)cc1OC (stereo not given) 11.6%
Cc1cc(O)ccc1-c1cnc2ccccc2n1 21.5%
N#C/C(C(=O)N1CCCCC1)=C1\Nc2ccccc2S1 -10.3%
CC1(C)CC(=O)C(C=N)=C(O)C1 2.78%
O=C(CN1CCc2[nH]c3ccccc3c2C1)N1CCCCC1 4.96%
O=S(=O)(c1ccccc1)N(CC(O)CN1CCCCC1)c1ccccc1 (stereo not given) 3.01%
